Hit rate of the full screen: of about 310,000 compounds, about 14,000 (4.5%) showed an effect of 50% or more. The effect is printed as a negative number. What follows is part of a selection rich in strong results, with near analogues and random picks from the rest.
The molecules below were run against human ether-à-go-go-related gene (hERG) potassium channel (human, UniProt Q12809) (assay: primary screen, population patch clamp on CHO cells stably expressing hERG; higher = less effect of the substance).
human ether-à-go-go-related gene (hERG) potassium channel, sequence (Q12809 whole entry, looked up): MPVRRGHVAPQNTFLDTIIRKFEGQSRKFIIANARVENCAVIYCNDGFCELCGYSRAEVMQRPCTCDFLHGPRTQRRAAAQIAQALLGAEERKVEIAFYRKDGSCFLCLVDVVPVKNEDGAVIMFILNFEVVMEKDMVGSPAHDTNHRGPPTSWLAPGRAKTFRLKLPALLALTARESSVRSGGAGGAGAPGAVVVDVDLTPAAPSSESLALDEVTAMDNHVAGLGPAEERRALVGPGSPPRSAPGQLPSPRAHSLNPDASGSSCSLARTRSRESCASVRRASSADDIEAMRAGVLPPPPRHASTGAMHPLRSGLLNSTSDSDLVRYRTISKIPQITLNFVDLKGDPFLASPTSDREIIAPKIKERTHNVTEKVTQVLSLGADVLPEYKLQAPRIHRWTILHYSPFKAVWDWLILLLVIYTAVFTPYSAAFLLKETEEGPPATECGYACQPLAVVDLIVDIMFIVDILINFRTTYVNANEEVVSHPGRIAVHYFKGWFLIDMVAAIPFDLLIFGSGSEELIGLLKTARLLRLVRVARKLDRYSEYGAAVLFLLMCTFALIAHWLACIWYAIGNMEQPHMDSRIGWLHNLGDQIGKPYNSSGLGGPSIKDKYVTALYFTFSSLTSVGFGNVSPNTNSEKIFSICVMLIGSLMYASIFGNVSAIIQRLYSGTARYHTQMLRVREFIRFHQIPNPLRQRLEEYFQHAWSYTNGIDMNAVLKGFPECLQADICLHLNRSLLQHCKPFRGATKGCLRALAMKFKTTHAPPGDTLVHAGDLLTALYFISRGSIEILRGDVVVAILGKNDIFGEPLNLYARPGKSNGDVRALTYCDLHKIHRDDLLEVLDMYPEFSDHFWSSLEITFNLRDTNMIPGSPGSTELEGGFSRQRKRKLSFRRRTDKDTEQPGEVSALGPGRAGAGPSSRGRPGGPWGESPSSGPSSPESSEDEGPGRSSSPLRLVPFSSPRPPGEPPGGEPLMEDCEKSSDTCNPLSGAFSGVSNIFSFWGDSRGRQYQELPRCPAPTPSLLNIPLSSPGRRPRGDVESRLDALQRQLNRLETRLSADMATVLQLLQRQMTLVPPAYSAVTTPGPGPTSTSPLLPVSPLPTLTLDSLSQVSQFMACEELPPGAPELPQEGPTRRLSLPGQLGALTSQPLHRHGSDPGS
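Note: peak tail current of the secondary pulse compared with the same well before compound.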

Row | SMILES | hERG current change (%, negative = inhibition) at 10uM [%]
1 | Cc1ccc(S(=O)(=O)N2CCCC2C(=O)N(C)Cc2cccs2)cc1 (stereo not shown) | -19.9
2 | c1ccc(-c2nnc(CSc3nnc(-c4ccncc4)n3Cc3ccco3)o2)cc1 | -29.8
3 | CC1CCN(CC#CCOc2ccc(Cl)cc2)CC1.O=C(O)C(=O)O | -5.81
4 | NC(=O)C1CCN(Cc2nc(-c3ccccc3)no2)CC1 | -14.1
5 | COc1ccc(OC)c(N2C(=O)NC(=O)/C(=C/c3ccc([N+](=O)[O-])s3)C2=O)c1 | 12.9
6 | CCN(CC)CCCNc1nc(SC)nc2sc3c(c12)CCN(C)C3 | 11
7 | CCc1cc(=O)oc2cc(C)cc(OCC(=O)NCCCN3CCOCC3)c12 | -11.1
8 | CN(C)Cc1nnnn1-c1cccc(-n2nnnc2CN(C)C)c1 | 12.3
9 | Cc1ccc(OCC(=O)NNC(=S)NC(=O)C2CC2)c(C)c1 | 23.2
10 | COc1cccc(CN(C)CC(=O)Nc2c(C)cccc2C(C)C)c1 | -12.2
11 | Cc1ccc(-c2c(C(=O)NCc3ccccc3)oc(=O)c3ccccc23)cc1 | 1.98
12 | NC(=O)CSc1nc2ccccc2c(=O)n1CCc1ccccc1 | 8.93
13 | CCOc1ccc(N(CC)C(=O)CCS(=O)(=O)c2cccc3nonc23)cc1 | -4.92
14 | C[n+]1ccc(/C=N/Nc2nc(Cl)c(C#N)c(Cl)c2Cl)cc1.[Cl-] | 20.2
15 | Cc1ccc(C(=O)N[C@@H](C)CN2C3=NC[C@H](Cc4ccccc4)N3C[C@H]2Cc2ccc(O)cc2)cc1Br | -82.5
16 | O=C(COc1ccc([N+](=O)[O-])cc1)Nc1ccc(CN2CCOCC2)cc1 | -52.3
17 | CC(=O)Nc1cccc(-c2nc3ccccc3s2)c1 | -13.4
18 | O=C(NCN1C(=O)C2C3C=CC(C3)C2C1=O)OC1CCCCC1 (stereo not shown) | 4.17
19 | COc1ccc(NC(=O)COc2coc(CN3c4ccccc4CC3C)cc2=O)cc1 (stereo not shown) | 5.06
20 | COc1ccccc1NC(=O)C(=O)NCc1ccncc1 | -5.14
21 | CCN(CCCNC(=O)Cn1ncc2c([nH]c3ccccc32)c1=O)Cc1ccccc1 | -67
22 | O=C(CNS(=O)(=O)c1ccccc1)NCC(=O)OCc1ccc(Cl)cc1 | 13.7

Row | SMILES | hERG current change (%, negative = inhibition) at 10uM [%]
23 | Cn1cc(Cl)c(-c2nc3ccccc3[nH]2)n1 | -1.45
24 | Cc1cc(C)n2nc(C(=O)Nc3ccc4c(c3)OCO4)nc2n1 | -1.25
25 | CC1CCN(S(=O)(=O)c2ccccc2)CC1 | -3.32
26 | CN(C)Cc1ccccc1C1(O)c2ccccc2CSc2ccccc21.Cl (stereo not shown) | 9.09
27 | O=C(c1ccccc1)N1CCC(O)(c2ccc3c(c2)OCO3)CC1 | -12.4
28 | Cc1ccc(NC(=O)[C@H](Cc2c[nH]c3ccccc23)NC(=O)[C@@H]2Cc3ccccc3CN2)c(C)c1 | -30.1
29 | COc1ccc(-c2csc3nc(-c4ccccc4)oc(=O)c23)cc1OC | 14.3
30 | CC1(C)O[C@@H]1COc1c2ccoc2cc2oc(=O)ccc12 | -19.4
31 | O=C(c1cc(C2CC2)on1)N1CCCC(N2CCN(c3cccc(C(F)(F)F)c3)CC2)C1 (stereo not shown) | -48.7
32 | O=C(O)c1c(C(=O)O)c(-c2ccc(Br)cc2)n2c1CSC2 | 15
33 | O=C(CSc1nnc(NC(=O)C2CC(=O)N(c3ccccc3)C2)s1)NCc1ccco1 (stereo not shown) | 16.9
34 | CN1CCN(c2nc(-c3ccccc3)cc(C(F)(F)F)n2)CC1 | -19.1
35 | CCCN1CCC(CCOc2ccccc2)(C(=O)OCC)CC1 | -58.5
36 | COc1ccc(C(C)=O)cc1COC(=O)c1cc(C)nc2ccccc12 | 13.6
37 | CN1CCc2nc(SC(C(=O)O)c3ccccc3)c(C#N)c(-c3cccs3)c2C1 (stereo not shown) | 19.4
38 | COc1ccc(-c2cc(CNS(=O)(=O)c3cc(OC)ccc3OC)on2)cc1 | 6.1
39 | Cc1ccn2c(C(=O)N/N=C\c3cccs3)c(C)nc2c1 | -7.56
40 | COc1ccc([C@@H]2CC(=O)c3c(O)cc(O)cc3O2)cc1O | 5.19
41 | COc1ccc2[nH]c(=O)c(CN(CCN(C)C)C(=O)NCc3ccccc3)cc2c1 | 9.31
42 | O=C(CN1CCN(S(=O)(=O)c2ccccc2)CC1)Nc1ccccc1C(=O)c1ccccc1 | -19.4
43 | CN(CC(=O)Nc1ccccc1Sc1ccccc1)Cc1nc2ccccc2c(=O)[nH]1 | -37.1
44 | COC(=O)c1cc(NC(=O)c2cccnc2)ccc1N1CCOCC1 | 13.9

Row | SMILES | hERG current change (%, negative = inhibition) at 10uM [%]
45 | COc1ccccc1-c1coc2c(CN3CCCC(C)C3)c(O)ccc2c1=O (stereo not shown) | -2.44
46 | CCN(CC)c1ccc(NC(=O)CCNS(=O)(=O)c2ccc3c(c2)CCC(=O)N3)c(C)c1 | 5.77
47 | Nc1nonc1-n1nnc(C(=O)N/N=C/c2ccc(OCc3ccccc3)cc2)c1CN1CCCCC1 | 7.17
48 | Cc1ccc(CS(=O)(=O)Cc2ccc(C(=O)NCCCN3CCOCC3)o2)cc1 | 6.75
49 | CCN(CC)CCC(c1ccc(N(C)C)cc1)c1c(O)cc(OC)cc1OC (stereo not shown) | -0.431
50 | CC(C)N(C(=O)COC(=O)c1ccccc1C(=O)N1CCN(c2ccc(F)cc2)CC1)C(C)C | -55.9
51 | CCOC(=O)c1ccc(NC2c3ccccc3C(=O)N2c2ccccn2)cc1 (stereo not shown) | 9.93
52 | COCc1[nH]nc2c1C(c1ccccc1F)C(C#N)=C(N)O2 (stereo not shown) | 11
53 | Cc1cc(C)c(S(=O)(=O)NC2CCN(Cc3ccccc3)CC2)c(C)c1.Cl | -47.6
54 | CCCc1nc(N)nc2c1C(=O)CC(C)(C)C2 | -4.47
55 | COc1ccc(C2CC(c3cccs3)=NN2C(=O)CSc2nc(=O)n3cc(C)ccc3n2)cc1 (stereo not shown) | -64.8
56 | Cc1cc(C(=O)NNC(=O)c2ccc(C)s2)c(C)o1 | 3.91
57 | CCOc1ccc(NC(=O)[C@@H]2CCCN2C(=O)c2cccs2)cc1S(=O)(=O)N1CCOCC1 | 6.27
58 | CCOC(=O)C1CCN(CC(C)(C)NS(=O)(=O)c2ccc(Cl)cc2)CC1 | -1.75
59 | COc1ccc(N(C(=O)CNC(=O)c2ccco2)C(C(=O)NC2CCCCC2)c2ccco2)cc1 (stereo not shown) | 8.58
60 | Clc1ccc(OCCn2c(-c3ccco3)nc3ccccc32)cc1 | -26.7
61 | CC(=O)NC(=S)Nc1cc(C(=O)O)ccc1Cl | -64.9
62 | O=C(Nc1ccccc1)N1CCC(c2nc(-c3ccc(S(=O)(=O)N4CCOCC4)cc3)no2)CC1 | -4.94
63 | O=C(Nn1c(SCc2cccc([N+](=O)[O-])c2)nc2ccccc2c1=O)c1ccccc1 | -1.31
64 | CN1CC(=O)NC1=NC(=O)C12CC3CC(CC(C3)C1)C2 | -8.73
65 | CC(=O)N1CCN(C(=O)c2ccc(-c3cccc(C(F)(F)F)c3)o2)CC1 | -53.5
66 | Cc1ccc(S(=O)(=O)NCc2ccc(C(=O)N3CCN(c4ccc([N+](=O)[O-])cc4)CC3)cc2)cc1 | -70.7

Row | SMILES | hERG current change (%, negative = inhibition) at 10uM [%]
67 | CS(=O)(=O)Nc1ccc(C2=NN(C(=O)c3cccc(F)c3)C(c3cccs3)C2)cc1 (stereo not shown) | -53.8
68 | CCOC(=O)C1(CCc2ccccc2)CCN(Cc2cc(OC)c(OC)cc2OC)CC1 | -77.4
69 | CC(C)(C)c1ccc(C(=O)/C=C2\NC(=O)CS2)cc1 | -9.16
70 | COc1cccc(CNC(=O)CCC2CCCN(c3cc(C)nc(N4CCCC4)n3)C2)c1 (stereo not shown) | -75
71 | COc1ccc(CN(C)CC(=O)Nc2cccc3ccccc23)cc1F | -13.4
72 | COCCCNC(=O)CS(=O)(=O)Cc1nc(-c2cccc(OC)c2)oc1C | 7.73
73 | C=CCn1c(SCc2ccc(C(=O)Nc3ccccc3)cc2)nnc1-c1ccccc1 | -5.06
74 | CC(C)[C@H](NC(=O)N1CCn2c1nc1ccccc12)C(=O)N[C@@H](C(=O)O)c1ccccc1 | 17.7
75 | CC(C)(C)c1ccccc1OCCOCCN1CCCCCC1.O=C(O)C(=O)O | -39.1
76 | COCc1ccc(C(=O)NC2CC(C)(C)Cc3c2cnn3-c2ccc(C)cc2)o1 (stereo not shown) | -39.3
77 | CCC(=O)c1ccccc1OCCCN1CCC(Cc2ccccc2)CC1.O=C(O)C(=O)O | -78.5
78 | O=C(NCc1ccc(Cl)cc1)C1CCC(CNc2c(N3CCOCC3)c(=O)c2=O)CC1 (stereo not shown) | 14.9
79 | CC(C(=O)NC1C(=O)N2C(C(=O)O)=C(CSc3nnnn3C)CSC12)n1cc(Br)cn1 (stereo not shown) | 25.1
80 | CCCCCC(=O)Nc1cc(N(C)C)nc2ccccc12 | -74.9
81 | CCN(CC(=O)Nc1c(C(=O)OC)[nH]c2ccc(C)cc12)c1ccc2c(c1)OCO2 | 2.19
82 | CCOC(=O)c1cnc(SCCN2CCOCC2)nc1N | 9.59
83 | N#Cc1ccsc1NC(=O)c1ccccn1 | -4.67
84 | Cc1cc(C)c(OCCN2CCOCC2)c(Cl)c1 | 8.09
85 | Cc1ccc(OCC(=O)N(Cc2ccco2)C2CCS(=O)(=O)C2)cc1 (stereo not shown) | -13
86 | O=C(c1ccco1)c1coc2c1cc(O)c1ccccc12 | 13.4
87 | Cc1ccc(CCCNC(=O)C2CCC(=O)N(Cc3cccc(F)c3)C2)cc1 (stereo not shown) | -53.4
88 | CCC1(OC(=O)c2ccccc2)CC(C)N(C)CC1C.Cl (stereo not shown) | -7.85
